Screens from PubChem.
Giardia kill – Giardia lamblia killing; 340,000 tested, 0.15% active; activity change, % at 7.66 µM, hits read low; AID 540267; Giardia lamblia trophozoite viability; in the data active means activity change below about -80%; inconclusive means between about -30% and that limit;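 further: parasites exposed to compound for two days anaerobically before the ATP read; on the % scale 0 is the no-effect control and ±100 the full control effect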
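ATP-content bioluminescence gauges trophozoite survival. Cells (100/well) receive compound and incubate anaerobically for 48 hrs at 37 deg C; detection reagent follows for 15-30 min at room temperature.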
p53 reactivator – re-activators of mutant p53 | H1299 p53-A138V BP100-luciferase reporter, luminescence, 24 h | Potency, µM (titrated, usually from 92.2 µM), inactives show at the highest dose activity change, positive = activation, hits mostly activators | 320,000 tested, 0.063% active | AID 504706; further: potency means the concentration at half of the fitted maximal effect; % of control where 0% means no effect; nearly all actives have a fitted effect of over 45% in size
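p53-null H1299 cells stably carrying temperature-sensitive p53-A138V and a BP100-luciferase reporter were pinned with compounds (4-point, 1:5 series) and held 24 hrs at 37 deg C. Luminescence was read 10 min after detection reagent.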
BRCA1 expr act – increases BRCA1 expression. 380,000 tested, 1.1% active. Potency, µM (doses to about 46.1 µM), inactives show top-dose activation, usual class: activators. MCF7-BRCA1-FFLuc reporter, luminescence, 48 h; response scale: scaled: vehicle 0%, 10 µM genistein 100%; further: potency means the concentration at half of the fitted maximal effect; nearly all actives have a fitted effect of over 80% in size
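First, MCF7-BRCA1-FFLuc cells (2000/well) attach for 2 h; next, compounds are pin-added and incubated 48 h at 37 °C; finally, luciferase reagent is added and luminescence read after 15 min.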
Gal4-VP16 FLuc – Gal4-VP16 reporter inhibition counter-screen; Drosophila S2 Gal4-VP16 UAS-luciferase, luminescence, 20 h; Potency, µM (series often up to 53.6 µM), for inactives: at the top dose activity, negative = inhibition, most hits filed as inhibitors; 310,000 tested, 3.5% active; AID 2546;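 further: Gal4-VP16 expression switched on by copper sulfate through the metallothionein promoter; potency means the concentration at half of the fitted maximal effect; on the % scale 0 is the no-effect control and ±100 the full control effect; nearly all actives have a fitted effect of over 50% in size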
RORg inh – ROR gamma (mouse) transcription inhibition. 310,000 tested, 5.4% active. Drosophila S2 Gal4-RORgamma UAS-luciferase reporter, 20 h. AID 2551. Potency, µM (highest dose often 53.6 µM), inactives show at the top dose activity change, negative = inhibition, actives largely listed as inhibitors; further: potency means the concentration at half of the fitted maximal effect; on the % scale 0 is the no-effect control and ±100 the full control effect; nearly all actives have a fitted effect of over 60% in size
Target sequence (P51450 whole entry, looked up, the tested form may be a part): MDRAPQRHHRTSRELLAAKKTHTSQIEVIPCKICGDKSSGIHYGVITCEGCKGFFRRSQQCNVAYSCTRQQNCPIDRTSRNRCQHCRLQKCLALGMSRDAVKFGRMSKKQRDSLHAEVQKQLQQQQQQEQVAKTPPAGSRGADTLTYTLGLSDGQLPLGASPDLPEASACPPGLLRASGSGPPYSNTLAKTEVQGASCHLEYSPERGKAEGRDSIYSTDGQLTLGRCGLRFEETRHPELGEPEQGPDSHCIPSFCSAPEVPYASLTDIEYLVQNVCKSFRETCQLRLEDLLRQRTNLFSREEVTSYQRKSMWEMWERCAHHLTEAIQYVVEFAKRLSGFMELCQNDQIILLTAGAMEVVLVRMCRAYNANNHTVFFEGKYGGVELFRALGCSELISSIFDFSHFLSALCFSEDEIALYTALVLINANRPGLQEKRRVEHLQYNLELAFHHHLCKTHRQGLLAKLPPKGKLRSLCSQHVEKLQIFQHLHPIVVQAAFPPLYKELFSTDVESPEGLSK
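ROR gamma transcriptional activity was tracked as Gal4-UAS luciferase output in stably transfected Drosophila Schneider cells, with compound added 1 hr before 700 uM copper sulfate induction and a 20 hr ambient-temperature incubation.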
ELG1 repair inh – ELG1-dependent DNA repair inhibition | HEK293T ELG1-luciferase reporter, luminescence, 16 h; DNA damage induced by 5-fluorouridine | Potency, µM (doses to about 46.1 µM), for the others: at the top dose activity change, negative = inhibition, actives largely listed as inhibitors | 330,000 tested, 2.3% active; further: potency means the concentration at half of the fitted maximal effect; on the % scale 0 is the no-effect control and ±100 the full control effect; nearly all actives have a fitted effect of over 55% in size
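DMSO vehicle served as the neutral condition. Each well held 2,000 cells given 5-fluorouridine plus compound; after 16 hr at 37 °C/5% CO2, ONE-Glo was added and luciferase measured 30 min later.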
Active calls of the source: *; ? = inconclusive; . = no result given; [ ] = dose if it differs, or a comment. Sampled rows, rich in hits. Any-hit rate of the full collection: about 7.6%. Unless noted, the call rests on the fitted dose curve; in most records, active means well fitted curve in the direction sought with a large enough effect; inconclusive means small, poorly fitted or top-dose-only effect, or another doubt; inactive means no such curve, though single readings can be large; an effect the other way counts as inactive or inconclusive.

SMILES	Giardia kill	p53 reactivator	BRCA1 expr act	Gal4-VP16 FLuc	RORg inh	ELG1 repair inh
O=C(Nc1nc2ccccc2n1CCN1CCCC1)C1CCCCC1	2	2%	-42%	10µM*	7.1µM*	14%
Cc1cc(C)c2c(n1)nn1c(N3CCN(Cc4ccccc4)CC3)cc(C)nc21	32	-6%	0%	4%	-33%	-6%
CCOc1cc([C@H]2[C@@H]3CCCC[C@]3(O)CCN2CC(=O)NCc2ccco2)ccc1O	-21	-2%	-7%	-7%	-9%	-4%
COc1ccc(CNc2cccc3[nH]c(C(F)(F)F)nc23)cc1OC	7	-6%	-34%	-16%	4%	26µM*
CC(C)(C)c1ccc(C(O)c2ncc(-c3ccccc3Cl)[nH]2)cc1 (stereo not drawn)	.	.	-11%	.	.	.
CCC(=O)c1ccc(O)c(CC=C(C)C)c1	1	-4%	8%	-13%	-2%	?
CC(=O)c1ccc(OCC(=O)Nc2cccc(C(=O)Nc3c(C)n(C)n(-c4ccccc4)c3=O)c2)cc1	4	.	7%	.	.	.
CCO/C(C)=N/Oc1cc(OC)cc(OC)c1	.	.	9%	.	.	.
O=C(Nc1cccc2ccccc12)/C(Cl)=C/c1ccccc1	21	9%	-15%	-9%	43%	?
COc1ccc(Nc2cc(NCCCO)c([N+](=O)[O-])c3nonc23)cc1	9	-5%	-34%	-21%	-2%	0%
CC(C)CCOP(=O)(c1ccccc1)c1ccccc1	-1	-4%	-18%	-13%	14%	0%
CC1=C/C(=N\NC(=O)c2ccccc2)CC1	-4	20%	7%	?	13µM*	?
Cc1ccc(S(=O)(=O)Nc2ccc(-c3nc4ccc(C)cc4s3)cc2)cc1	1	?	24%	.	.	17%
CC(C)(C)NNC(=S)Nc1cccc(C(F)(F)F)c1	-10	-6%	-22%	3.2µM*	1µM*	-26%
CC(/C=C/c1ccco1)=N\NC(=O)COc1ccc(C)c(C)c1	15	0%	-6%	8.9µM*	?	?
S=C(Nc1cccc2ccccc12)NN1CCOCC1	-5	29%	-2%	?	11µM*	0%
Cc1ccc2oc(C(=O)Nc3nnc(CC(C)C)s3)c(C)c2c1	1	22%	0%	2%	7.1µM*	?
O=C(O)CCC(=O)Nc1ccccc1C(=O)NCCc1ccccc1	-11	?	8.9µM*	4%	-8%	?
Cc1cccc(CN2C(=O)c3ccccc3S(=O)(=O)c3ccc(C(=O)N(C)Cc4ccccc4)cc32)c1	.	.	-41%	.	.	.
O=C(N/N=C/c1cccs1)/C(=C/c1ccccc1)NC(=O)c1ccccc1	2	6%	-23%	?	11µM*	-5%
COc1cccc(-n2c(CN3CCN(c4ccccc4)CC3)nc3ccc([N+](=O)[O-])cc3c2=O)c1	-3	5%	3%	-7%	-6%[10 µM]	18µM*
O=C(Nc1cccc([N+](=O)[O-])c1)NN1CCCCCC1	-7	.	25%	.	.	.
Cn1ccc2c(OCC(=O)NCc3ccccc3)cccc2c1=O	.	.	0%	.	.	.
COc1ccc(OC)c(NC(=O)CCC(=O)Nc2nnc(C(F)(F)F)s2)c1	-4	1%	-17%	-3%	0%	15%
COc1ccc(C(=O)Nc2cc(C)on2)c(OC)c1	-1	.	?	-17%	-32%	?
SMILES	Giardia kill	p53 reactivator	BRCA1 expr act	Gal4-VP16 FLuc	RORg inh	ELG1 repair inh
COc1cccc(-n2c(-c3cccc(S(=O)(=O)N(C)C)c3)n[nH]c2=S)c1	-1	3%	-16%	10%	-33%	-3%
COc1cccc(N2C(=O)CC(N3CCN(c4ccc([N+](=O)[O-])cc4)CC3)C2=O)c1 (stereo not drawn)	6	4%	0%	-4%	-6%	0%
Cc1ccc(NC(=O)CCc2nnc3ccc(N4CCC5(CC4)OCCO5)nn23)nc1	22	1%	-9%	-1%	-10%	5.8µM*
COc1ccc(C(=O)NCC(=O)OCC(=O)NC23CC4CC(CC(C4)C2)C3)cc1	-7	-3%	-6%	.	.	?
COc1ccccc1/C=C/C(=O)c1c2c(c(C)[nH]c1=O)CCCC2	11	-3%	-85%	4.5µM*	5.6µM*	18µM*
CCN(CC)c1ccc(/C=N/Nc2nn[nH]n2)cc1	11	-7%	-8%	-4%	-30%	?
CC(C)CC(=O)NC(=S)Nc1ccc(N2CCOCC2)c(Cl)c1	-4	-2%	-2%	?	7.9µM*	?
O=C1c2ccccc2C(=O)C1c1ccnc2ccccc12	?	.	-85%	?	?	?
O=C(CCNS(=O)(=O)c1ccc(Br)cc1)NC1CCCCC1	5	-5%	-4%	-6%	25%	-13%
O=C(c1ccc2c3n(nc2c1)-c1ccc(Cl)cc1CO3)N1CCCCC1	12	?	?	9%	-11%	?
C=C(C)CNC(=S)Nc1sc2c(c1C(=O)OCC)CC(C)(C)OC2	14	-7%	-17%	1.4µM*	1.4µM*	-9%
C/C(N)=C(/C#N)C(=O)CSc1ccc2c(c1)OCCO2	-15	40µM*	?	7%	6%	?
COc1cc(CNn2c(C)n[nH]c2=S)cc(Br)c1OCc1ccc(F)cc1	7	0%	-15%	-2%	10µM*	-16%
COc1ccc(CNC(=O)c2cccc3c(-c4cnn(C)c4)coc23)cc1OC	.	.	-33%	.	.	.
CC(C)c1ccc(/C=N/NC(=O)c2c(Cl)cnn2C)cc1	7	?	7.1µM*	?	?	?
Nc1ccc(C(=O)N/N=C/c2cn(Cc3ccccc3F)c3ccccc23)cc1	-10	-6%	13%	?	14µM*	0%
CCOc1ccc(CCNC(=O)c2cc3c(C)nccc3[nH]c2=O)cc1OCC	38	3%	-34%	-8%	24%	21µM*
COc1ccc(-c2oc(=O)c3cc(OC)c(OC)cc3c2C#CCCCO)cc1	28	0%	-15%	.	.	?
CCCn1nc([N+](=O)[O-])c(C(C#N)c2nc3ccccc3o2)c(Cl)c1=O (stereo not drawn)	-12	-2%	-69%	?	-26%	-5%
O=C(COC(=O)c1ccc([N+](=O)[O-])o1)Nc1cccc(S(=O)(=O)N2CCCCC2)c1	-6	0%	-10%	-8%	?	0%
Cc1cc(NC(=O)CN2CCCCC2)n(-c2ccccc2)n1	-6	-6%	0%	4%	1%	-9%
COC(=O)c1ccc(COc2ccc(F)cc2)o1	5	3%	55%	-6%	9%	2%
S=C(NCCc1ccc(Cl)cc1)NC1CC1	5	-2%	44%	8.9µM*	2.5µM*	23%
